Experimental findings from PubChem BioAssay AID686978 (National Center for Advancing Translational Sciences (NCATS), 2013) are described below.

Out of some 420,000 compounds screened, about 64,000 (15%) were called active. Inconclusive results (about 27%) are left out. The list is a sample of the results. Values without a mark were called inactive. Calls follow the shape of the dose curve; as a rule, active = well fitted inhibition curve with a large enough effect; inconclusive = small, poorly fitted or top-dose-only effect; inactive = flat fitted curve, though single readings scatter.
% is scaled to controls: 0 for no effect and ±100 for the full control effect; potency is read from the fitted curve at half-maximal effect.

The assay can be described thus: qHTS for Inhibitors of human tyrosyl-DNA phosphodiesterase 1 (TDP1): qHTS in cells in absence of CPT. Also: nearly all actives have a fitted effect of over 55% in size. Conditions: DT40 Tdp1-/- hTDP1 cells, no CPT, ATP luminescence, 48 h; activity change, negative = growth inhibition: at 46.2 µM (top of the series). The procedure, abridged:
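Seeded 400 DT40-hTDP1 cells/well (vehicle DMSO, no 20 nM CPT); pinned compounds; ≥48 hr at 37 °C; CellTiter-Glo luminescence as viability measure.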
Consider `Cc1ccnc(NC(=O)CCCOc2ccccc2)c1`, for which the “activity change, negative = growth inhibition” value is -0.626%. The same measure, in the same setting: for `CCOC(=O)c1sc(NC(=O)C2CSC3(C)CCC(=O)N23)nc1C` (stereo not given) the value was -3.05%.

For `Cn1nccc1C(=O)NC1CCCc2c1cnn2-c1ccccc1F` (stereo not given), the Potency was 2.06 µM (active).

For `COc1ccccc1CNC(=O)Cn1cc2c(n1)CCCC2`, the “activity change, negative = growth inhibition” value was 6.11%. Same read-out and setting: under `Cc1ccsc1C(=O)OCC(=O)c1cc2ccccc2o1` stands -9.66%; under `COc1ccccc1NS(=O)(=O)c1ccc(C)c(C(=O)NCC(c2ccco2)N(C)C)c1` (stereo not given), 6.61%. The same measure, in the same setting: under `CCOCCCNC(=S)Nc1ccc2nc(N3CCN(CC)CC3)cc(C)c2c1` stands -3.03%. For `COc1ccc(-c2onc3ccc(C(C)=O)cc23)cc1`, the “activity change, negative = growth inhibition” value is -13.7%. Still for that read-out and setting: under `O=C(CNC(=O)c1cccnc1)N/N=C/c1cccnc1` stands -3.41%. With `O=C1CC2(CCCCC2)Oc2ccc(OCC(=O)N3CCOCC3)cc21`, the “activity change, negative = growth inhibition” value is -23.5%. As for `C/C(CC(C)C)=N\Oc1nc(C)cc(C)n1`, the “activity change, negative = growth inhibition” value is -3.44%. The same measure, in the same setting: under `O=C(O)c1ccc(COc2c(F)c(F)cc(F)c2F)o1` stands 18.8%. The same measure, in the same setting: for `Cc1ccccc1CSc1nc(-c2ccccc2)nc2c1Cc1c(CO)cnc(C)c1O2` the value was -18.4%. On to `CCCCn1c(N)c(N(CCC(C)C)C(=O)COC(=O)c2cccnc2OCC)c(=O)[nH]c1=O`, for which the “activity change, negative = growth inhibition” value is 14.9%. The same measure, in the same setting: under `N#CCSc1nc(-c2ccccc2)nc2ccc(F)cc12` stands -14%; under `COCCOC1CCN(C(=O)c2ccc(OC)c(OC3CCN(C(C)C)CC3)c2)CC1`, 8.08%. The same measure, in the same setting: under `CCc1cccc(C)c1NC(=O)CSc1nnc(-c2ccco2)n1N` stands -2.14%. Regarding `CC(C)c1cc(Cn2c3ccccc3c(=O)n2C(C)Cn2cc(C3CC3)nn2)on1` (stereo not given), the “activity change, negative = growth inhibition” value was 6.1%. Turning to `CN1C[C@@H](CO)O[C@@H](n2cnc3c(N4CCN(CCO)CC4)ncnc32)C1`, the “activity change, negative = growth inhibition” value was -5.1%. Still for that read-out and setting: under `CCOc1ccc(S(=O)(=O)N2CCN=C2Cc2ccccc2)cc1C` stands -25.1%.

On to `O=C(c1ccc(N2CCCC2=O)cc1)N1CCN(c2ccc(C(F)(F)F)cc2[N+](=O)[O-])CC1`, for which the Potency was 2.31 µM (active). As to `O=C(NNS(=O)(=O)c1ccc(F)cc1)C1CCCCC1`, the “activity change, negative = growth inhibition” value is -11.3%. Still for that read-out and setting: under `CCOc1ccc(NC(=O)C/C(C)=N/NC(=O)Cc2cccs2)cc1` stands -1.31%; under `O=C(NCC1(N2CCCCC2)CCCCC1)c1ccc(NS(=O)(=O)c2ccc(F)cc2)cc1`, -12.2%; under `C=CCC1=C/C(=C\c2c(N)n3nc(CC(=O)N4CCOCC4)sc3nc2=O)C=C(OC)C1=O`, 15.1%. Still for that read-out and setting: for `COc1ccc(C2CC(=O)C=C(NCC3CCCO3)C2)cc1` (stereo not given) the value was 0.462%. In the case of `CCN(CC(=O)Nc1ccc(NC(C)=O)cc1)C(=O)CSC(=S)N1CCCC1`, the Potency is 7.31 µM (active). `Cc1sc2c(c1C)c(=O)n(-c1ccccc1)c1nncn21`: the “activity change, negative = growth inhibition” value is -26.5%. Still for that read-out and setting: for `CC1=C(C(=O)OC(C)(C)C)C(c2ccc(Br)cc2)NC(=O)N1CCCC(=O)O` (stereo not given) the value was -1.02%; for `CCCN(CC(=O)Nc1ccccc1C)C(=O)c1ccc(OCC(=O)N2CCOCC2)c(OCC)c1`, -3.18%. Take `Cc1ccc(-n2c(SCC(=O)NCc3ccc4c(c3)OCO4)nnc2-c2cccnc2)c(C)c1`: the “activity change, negative = growth inhibition” value is -26.4%. Regarding `O=C(Cn1nnc(-c2ccccc2)n1)NCc1ccccc1`, the “activity change, negative = growth inhibition” value was 2.1%. Consider `O=C(Nc1ccon1)c1cccc(Cl)c1`, for which the “activity change, negative = growth inhibition” value is 3.62%. Still for that read-out and setting: for `O=C(O)c1ccccc1-c1ccccc1C(=O)NCCc1ccccc1` the value was -3.96%; for `Cc1ccc(NC(=O)Cn2cnc3c(OCc4ccccc4)ncnc32)cc1C`, -17.5%; for `Cc1ccc(Nc2nc3ccccc3nc2-n2nc(C)cc2C)c(Cl)c1`, 28%. Still for that read-out and setting: under `CCCS(=O)(=O)N1CCCC(C(=O)NCc2ccco2)C1` (stereo not given) stands -13.9%; under `CCOc1ccc(/C=N\NC(=O)c2c(C)nc3cc(C)ccn23)cc1`, -19%; under `N#C/C(=C(/O)COc1cccc2ccccc12)c1nc2ccccc2[nH]1`, -9.31%. On the same count and under the same terms, under `CCc1nn(CC(=O)N2CCN(CC)CC2)c(=O)c2cccn12` stands -0.686%. Consider `NCCCNCCCCN(CCCN)/[N+]([O-])=N/O`, for which the Potency is 13.3 µM (active). For `O=C(N/N=C/c1ccc(Br)o1)c1cncc(Br)c1`, the “activity change, negative = growth inhibition” value was 14.6%. Take `COc1cccc(CNC(C)C(=O)Nc2ccc(S(=O)(=O)N3CCCC3)cc2)c1` (stereo not given): the “activity change, negative = growth inhibition” value was -11.5%. In the case of `O=C(Nc1cccnc1)c1ccc(Cl)cc1[N+](=O)[O-]`, the “activity change, negative = growth inhibition” value is 1.36%. Regarding `CC(NC(=O)c1ccccc1)C(=O)Nc1ccccc1` (stereo not given), the “activity change, negative = growth inhibition” value is 0.972%. On the same count and under the same terms, under `COC(=O)c1cccc(N(C(=O)CNC(=O)c2cccs2)C(C(=O)NCC2CCCO2)c2ccc(OC)c(OC)c2)c1` (stereo not given) stands -19.2%. Consider `O=C(N/N=C/c1c(Cl)[nH]c2ccccc12)c1sc2ccccc2c1Cl`, for which the Potency is 13 µM (active). For `CCOc1ccc(C2CC(=O)c3c([nH]c(C(=O)OCc4ccccc4)c3C)C2)cc1` (stereo not given), the Potency is 13 µM (active). Take `CC(C)C[C@H](NC(=O)[C@@H]1O[C@H]1C(=O)O)C(=O)NCCCCN=C(N)N`: the “activity change, negative = growth inhibition” value is 7.11%. Still for that read-out and setting: under `Cc1nccn1CCC1CCCCN1C(=O)CCc1nnc(-c2ccsc2)o1` (stereo not given) stands -12.9%. As to `Cc1cc(=O)c2ccc(NC(=O)c3ccccc3)cc2[nH]1`, the “activity change, negative = growth inhibition” value is 10.8%. Consider `COc1ccccc1-n1nnnc1S(=O)(=O)Cc1ccc(Cl)cc1`, for which the Potency is 6.51 µM (active).

On to `O=c1c2ccccc2c(-c2ccccc2)nn1Cc1ccccc1`, for which the Potency entry is “inactive”. The same measure, in the same setting: for `CCc1ccc(-c2cc3c(=O)n(CC(=O)NCCCN4CCN(Cc5ccccc5)CC4)nc(C)n3n2)cc1` the value was 16.4 µM (active). `O=C(NCCOc1ccccc1Cl)C(=O)Nc1ccccc1`: the Potency was 18.4 µM (active). As to `O=C(C[n+]1cc(-c2ccc(Cl)c(Cl)c2)n2c1CCC2)c1cccs1`, the Potency is 18.4 µM (active). Consider `Cc1noc(C)c1C(=O)NC(C)c1ccc2c(c1)OCO2` (stereo not given), for which the “activity change, negative = growth inhibition” value was -10.6%.

Take `COc1ccc(N2CCN(c3nc(-c4ccccc4F)nc4ccccc34)CC2)cc1`: the Potency was 16.4 µM (active). In the case of `COc1cc(OC)cc(C(=O)NCC(=O)N2CCCCCCC2)c1`, the “activity change, negative = growth inhibition” value is 3.53%. The same measure, in the same setting: for `CSc1ccc(S(=O)(=O)NCc2ccc(Cl)cc2)cc1` the value was -14.2%; for `CSc1nc(O)c(Cc2ccccc2)c(=O)[nH]1`, -0.545%; for `COc1ccc2c(Cl)c(C(=O)NCc3ccco3)sc2c1`, -25.1%. With `COc1ccc(CN(C)C(=O)c2cc(-c3ccc(C)cc3C)nc3ccccc23)c(OC)c1OC`, the Potency is 11.6 µM (active). The same measure, in the same setting: for `CCOC(=O)c1c(C)[nH]c(CCC(=O)NCCCN2CCN(c3cccc(Cl)c3)CC2)c1C` the value was 16.4 µM (active). For the molecule `O=c1n(Cc2cccc(C(F)(F)F)c2)c2ccccc2c2nc(-c3ccccc3)nn12`, the Potency was 25.9 µM (active). For the molecule `COc1ccc(S(=O)(=O)Nc2ccccc2C(=O)N2CCCC2)cc1C`, the “activity change, negative = growth inhibition” value is -15.9%. Same read-out and setting: for `Cc1ccsc1C(=O)N[C@@H](C)c1nnc2ccccn12` the value was -7.07%; for `CCC(=O)Nc1ccc(C(=O)Nc2ccc3c(c2)C(=O)N(CC2CCCO2)C3=O)cc1` (stereo not given), -10.2%; for `CCC(C)c1ccc(O)c(/C=N/O)c1` (stereo not given), 16.9%. The same measure, in the same setting: under `CN(C)CCCNC(=S)NCc1ccc(Cl)cc1` stands 0.949%.
